Laboratory results reported in PubChem BioAssay (NCATS).
Inconclusive results are not listed. The source made the active and inactive calls. Unless noted, calls follow the shape of the full dose curve.

Tests used:
[1] = qHTS for Inhibitors of the Functional Ribonucleoprotein Complex (vRNP) of Lassa (LASV) Arenavirus: Viability assay - alamar blue signal for LASV Primary Screen (AID 1347083; calls by dose curve; tested in HEK293 reporter line; also: nearly all actives have a fitted effect of over 80% in size); conditions: cell viability, alamar blue fluorescence (LASV minigenome counter-screen); series mostly up to 57.5 µM
[2] = qHTS for Inhibitors of the Functional Ribonucleoprotein Complex (vRNP) of Lymphocytic Choriomeningitis Arenaviruses (LCMV): Viability assay - alamar blue signal for LCMV Primary Screen (AID 1347085; calls by dose curve; tested in HEK293 reporter line; also: nearly all actives have a fitted effect of over 80% in size); conditions: alamar blue viability counter-screen, LCMV vRNP screen cells; series mostly up to 57.5 µM
[3] = target: Nucleoprotein (Lymphocytic choriomeningitis virus (strain Armstrong)) (UniProt P09992); experiment: qHTS for Inhibitors of the Functional Ribonucleoprotein Complex (vRNP) of Lymphocytic Choriomeningitis Arenaviruses (LCMV): LCMV Primary Screen - GLuc reporter signal (AID 1347086); conditions: LCMV minigenome vRNP cell assay, Gaussia luciferase reporter; series mostly up to 57.5 µM; also: nearly all actives have a fitted effect of over 70% in size
Nucleoprotein (Lymphocytic choriomeningitis virus (strain Armstrong)), sequence (P09992 whole entry, looked up): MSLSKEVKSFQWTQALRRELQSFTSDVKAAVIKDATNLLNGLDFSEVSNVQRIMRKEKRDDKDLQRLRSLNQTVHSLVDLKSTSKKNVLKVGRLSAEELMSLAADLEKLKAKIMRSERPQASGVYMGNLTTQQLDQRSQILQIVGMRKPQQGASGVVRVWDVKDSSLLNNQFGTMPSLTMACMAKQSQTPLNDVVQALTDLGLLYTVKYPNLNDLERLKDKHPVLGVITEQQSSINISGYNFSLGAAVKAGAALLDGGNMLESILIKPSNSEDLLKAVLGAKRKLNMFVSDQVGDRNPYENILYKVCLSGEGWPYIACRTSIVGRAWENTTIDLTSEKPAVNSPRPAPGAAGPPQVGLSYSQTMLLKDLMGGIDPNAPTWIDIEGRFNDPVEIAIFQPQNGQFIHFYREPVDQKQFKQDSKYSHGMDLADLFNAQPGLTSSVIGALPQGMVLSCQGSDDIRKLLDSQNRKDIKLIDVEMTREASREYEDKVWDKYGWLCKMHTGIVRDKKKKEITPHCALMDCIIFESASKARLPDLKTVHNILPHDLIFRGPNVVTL
Potency is read from the fitted curve at half-maximal effect.

| Compound | Potency [1] | Potency [2] | Potency [3] |
| --- | --- | --- | --- |
| CC(C)CC(=O)Nc1n[nH]c2c1CN(C(=O)C1CCN(C)CC1)C2(C)C | inactive | inactive | inactive |
| CCc1cncnc1N1CCN(Cc2nc3ccc(C(F)(F)F)cc3[nH]2)CC1 | inactive | inactive | – |
| Cc1cccc(C=NNc2cc(N3CCOCC3)nc(OCCc3ccccn3)n2)c1 | 1.93 µM (active) | 1.37 µM (active) | – |
| COc1cccc2nc(-c3cccs3)nc(NN3C(=O)C=C(C)C3=O)c12 | 2.73 µM (active) | 6.11 µM (active) | 7.69 µM (active) |
| C[C@]1(CO)CN(c2cc(C(=O)Nc3ccc4c(c3)-c3c(c(C(N)=O)nn3-c3ccc(F)cc3)CC4)c(Cl)cn2)C[C@@]1(C)CO | 1.72 µM (active) | 1.37 µM (active) | – |
| COc1cc2c(Oc3ccc(NC(=O)C4(C(=O)Nc5ccc(F)cc5)CC4)cc3F)ccnc2cc1OCCCN1CCOCC1 | 21.7 µM (active) | 21.7 µM (active) | – |
| CN(c1ncccc1CNc1nc(Nc2ccc3c(c2)CC(=O)N3)ncc1C(F)(F)F)S(C)(=O)=O | 24.3 µM (active) | 34.3 µM (active) | – |
| O=C1C(Cl)=C(NCCN2CCOCC2)C(=O)c2ncccc21 | 34.3 µM (active) | – | – |
| CN1CCN(c2cc(C(=O)Nc3ccc4c(c3)-c3c(c(C(N)=O)nn3-c3ccc(F)cc3)CC4)c(Cl)cn2)CC1 | 2.73 µM (active) | – | – |
| CC1(O)CC(c2nc(-c3ccc4ccc(-c5ccccc5)nc4c3)c3c(N)nccn23)C1 (stereo unspecified) | 5.44 µM (active) | 3.85 µM (active) | – |
| Cc1[nH]c2ccccc2c1CCNCc1ccc(C=CC(=O)NO)cc1 | 0.863 µM (active) | 0.863 µM (active) | – |
| Cc1ccc(C(=O)Nc2ccc(CN3CCN(C)CC3)c(C(F)(F)F)c2)cc1C#Cc1cnc2cccnn12 | 1.22 µM (active) | 3.43 µM (active) | – |
| CCOc1cc(C(=O)Nc2ccc(Cl)c(-c3nc4ccccc4[nH]3)c2)cc(OCC)c1OCC | 17.2 µM (active) | – | – |
| Cc1ccc(C(=O)N(CCCN)[C@@H](c2nc3cc(Cl)ccc3c(=O)n2Cc2ccccc2)C(C)C)cc1 | inactive | – | – |
| Nc1ccc(C(=O)c2cc3c(ccc4ccccc43)[nH]2)cc1 | 17.2 µM (active) | – | – |
| CN(C)Cc1ccc(-c2nc3cccc4c3n2CCNC4=O)cc1 | 21.7 µM (active) | 6.85 µM (active) | inactive |

| Compound | Potency [1] | Potency [2] | Potency [3] |
| --- | --- | --- | --- |
| CC=C1NC(=O)[C@H]2CSSCCC=C[C@H](CC(=O)N[C@H](C(C)C)C(=O)N2)OC(=O)[C@H](C(C)C)NC1=O | 0.0968 µM (active) | 0.0968 µM (active) | – |
| Cc1cc(-c2ccc(CC(=O)Nc3ccc(-c4cccnc4)cc3)cc2)ccn1 | 19.3 µM (active) | – | – |
| CN1[C@H]2CC(O)C[C@H]1[C@H]1O[C@H]12 (stereo partly specified) | 27.3 µM (active) | – | – |
| O=C(c1ccc(Nc2nccc(-c3cc4ccccc4s3)n2)cc1)N1CCC(N2CCCC2)CC1 | 21.7 µM (active) | – | – |
| CC(C)c1ccc(Cn2ccc3c4c(N)nc(NC5CC5)nc4ccc32)cc1 | 7.69 µM (active) | 7.69 µM (active) | – |
| Cn1c(=O)c(F)c(Nc2ccc(I)cc2F)c2c(=O)n(C[C@@H](O)CO)cnc21 | 4.85 µM (active) | – | – |
| COc1cc(=C2C=c3ccccc3=N2)[nH]c1=Cc1[nH]c(C)cc1C | 21.7 µM (active) | 21.7 µM (active) | – |
| Cn1cc(-c2[nH]c3cc(NC(=O)[C@H](N)C4CCCCC4)cc4c3c2C=NNC4=O)cn1 | 3.43 µM (active) | 4.85 µM (active) | 2.73 µM (active) |
| CCCCc1nc2cc(C=CC(=O)NO)ccc2n1CCN(CC)CC | 6.85 µM (active) | 7.69 µM (active) | – |
| CC(C)[C@H](C(=O)Nc1ccc(C(=O)NO)cc1)c1ccccc1 | 5.44 µM (active) | 6.85 µM (active) | – |
| COc1ccc(-c2c(-c3ccc(O)cc3O)n[nH]c2C)cc1 | inactive | inactive | inactive |
| Cc1cc(Nc2cc(N3CCN(C)CC3)nc(Sc3ccc(NC(=O)C4CC4)cc3)n2)n[nH]1 | 19.3 µM (active) | 38.5 µM (active) | – |
| Cc1nc2cnc3ccc(C#Cc4cccnc4)cc3c2n1-c1ccc(C(C)(C)C#N)cc1 | 0.0432 µM (active) | 0.109 µM (active) | 0.109 µM (active) |
| CC[C@H](Nc1ncnc2nc[nH]c12)c1nc2cccc(F)c2c(=O)n1-c1ccccc1 | 24.3 µM (active) | – | – |
| CN(C)CCCNC(=O)c1ccc(-c2cc(O)c3ncccc3c2)cc1 | 38.5 µM (active) | 19.3 µM (active) | – |
| CCOc1cc(N2CCC(O)CC2)ccc1Nc1ncc2c(n1)N(C)c1ccccc1C(=O)N2C | 7.69 µM (active) | 6.85 µM (active) | 3.43 µM (active) |
